Test results taken from PubChem BioAssay (Tox21).
Inconclusive results are not listed. Activity calls are given as the source filed them. Unless noted, the call rests on the fitted dose curve; in most records, active means well fitted cell-killing curve with a large enough effect in the repeat runs (not every such curve was filed as active); inconclusive means weak or mixed curves, or effect the other way; inactive means no such curve, though single readings can be large or run the other way.

test: qHTS assay to identify small molecule antagonists of the constitutive androstane receptor (CAR) signaling pathway - cell viability counter screen (AID 1224837; active means well fitted cell-killing curve with a large enough effect in the repeat runs; further: nearly all actives have a fitted effect of over 45% in size); conditions: HepG2-CYP2B6-hCAR viability, CellTiter-Fluor, 23 h, co-treated with 50 nM CITCO; series mostly up to 92.4 µM; activity change, negative = cytotoxicity: at the top concentration
Summary of the method: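 Cytotoxicity counter-screen: CellTiter-Fluor fluorescence after 23 h compound exposure (15-point qHTS) in double-stable HepG2-CYP2B6-hCAR cells, with 50 nM CITCO added.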
On the % scale 0 is the no-effect control and ±100 the full control effect.

| Structure (SMILES) | activity change, negative = cytotoxicity |
| --- | --- |
| CC(C)COP(=O)(OCC(C)C)OCC(C)C | -1.26% (inactive) |
| CCOC(=O)CP(=O)(OCC)OCC | 12% (inactive) |
| CCOC(=O)NC(=S)Nc1ccccc1NC(=S)NC(=O)OCC | -17.8% (inactive) |
| c1cc2c(c(N3CCNCC3)c1)OCCO2 | -5.24% [at 42.5 µM] (inactive) |
| C[N+](C)=CCl | 10.2% (inactive) |
| COC(=O)c1c(C(F)F)nc(C(F)(F)F)c(C2=NCCS2)c1CC(C)C | 3.45% (inactive) |
| OCCBr | -0.58% (inactive) |
| C[N+](=O)[O-] | 5.82% (inactive) |
| [O]=[Cd] | -3.1% (inactive) |
| CC1=NNC(=O)N(/N=C/c2cccnc2)C1 | 0.675% (inactive) |
| Cc1ncsc1CCCl | 8.41% [at 42.5 µM] (inactive) |
| CC(C)CC#N | 0.378% (inactive) |
| N#Cc1ccncc1 | -4.39% (inactive) |
| CC(C1CC1)C(O)(Cn1cncn1)c1ccc(Cl)cc1 (configuration not stated) | -4.28% (inactive) |
| OC(Cn1cncn1)(c1ccc(F)cc1)c1ccccc1F (configuration not stated) | -3.87% (inactive) |
| C#C[C@]1(O)C=C[C@H]2[C@@H]3CCC4=CC(=O)CC[C@@H]4[C@H]3CC[C@@]21CC | -0.32% [at 42.5 µM] (inactive) |
| CC(C(=O)c1ccccc1)N(C)C (configuration not stated) | -4.26% [at 42.5 µM] (inactive) |
| O=[N+]([O-])c1ccc(CBr)cc1 | 1.26% (inactive) |
| COC(C)(C)C | -0.371% (inactive) |

| Structure (SMILES) | activity change, negative = cytotoxicity |
| --- | --- |
| NC(=O)c1cc([N+](=O)[O-])cc([N+](=O)[O-])c1 | -6.26% [at 42.5 µM] (inactive) |
| OC(c1ccccc1)(c1ccccc1)C1CCNCC1 | -6.86% [at 42.5 µM] (inactive) |
| CCNc1nc(NC(C)C)nc(OC)n1 | 4.24% (inactive) |
| O=C(Oc1ccc(Br)cc1)N1CCN2CCC1CC2 | -4.25% (inactive) |
| C=C(C)[C@@H]1CC=C(C=O)CC1 | -0.658% (inactive) |
| Clc1ccccc1N1CCNCC1 | -0.597% [at 42.5 µM] (inactive) |
| CCCCP(CCCC)CCCC | -0.77% (inactive) |
| CCSC(=O)N(CC)C1CCCCC1 | 2.87% (inactive) |
| CC1CCC(=O)O1 (configuration not stated) | 1.6% (inactive) |
| CC(C)CC(N(C)C)C1(c2ccc(Cl)cc2)CCC1 (configuration not stated) | -1.42% [at 42.5 µM] (inactive) |
| O=C1c2ccccc2C(=O)c2ccccc21 | 4.8% [at 19 µM] (inactive) |
| O=C1OC(c2ccc(O)c(S(=O)(=O)O)c2)(c2ccc(O)c(S(=O)(=O)O)c2)c2c(Br)c(Br)c(Br)c(Br)c21 | 1.3% [at 42.5 µM] (inactive) |
| O=[N+]([O-])c1ccc2c3c(cccc13)CC2 | -11.1% (inactive) |
| C[C@]1(O)CC[C@H]2[C@@H]3CCC4=CC(=O)CC[C@]4(C)[C@@]3(F)[C@@H](O)C[C@@]21C | 1.3% (inactive) |
| O=C(O)C(Br)CBr (configuration not stated) | 5.51% (inactive) |
| Cc1ncc(CNC(=O)N(CCCl)N=O)c(N)n1 | -0.565% [at 42.5 µM] (inactive) |
| CNC(=O)O/N=C(\C)SC | -0.135% (inactive) |
| O=C1CN=C(c2ccccc2)c2cc([N+](=O)[O-])ccc2N1 | 0.684% [at 42.5 µM] (inactive) |

test: qHTS assay to identify small molecule antagonists of the estrogen related receptor signaling pathway with the pleiotropic PPARgamma coactivator (PGC) from Tox21 10K library - cell viability counter screen (AID 1224840); conditions: PGC/ERR reporter cells viability, CellTiter-Fluor, 17.5 h; series mostly up to 92.4 µM; viability change, negative = cytotoxic: at the top concentration; further: nearly all actives have a fitted effect of over 40% in size
Summary of the method: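 Counter-screen for cytotoxicity: after 17.5 h compound exposure at 37 C, CellTiter-Fluor reagent added to PGC/ERR cells for 30 min and fluorescence read. Cells were seeded at 2,000 per well 6 h before dosing.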

| Structure (SMILES) | viability change, negative = cytotoxic |
| --- | --- |
| CC(C)COP(=O)(OCC(C)C)OCC(C)C | -8.96% (inactive) |
| CCOC(=O)CP(=O)(OCC)OCC | 2.08% (inactive) |
| CCOC(=O)NC(=S)Nc1ccccc1NC(=S)NC(=O)OCC | -13.5% (inactive) |
| c1cc2c(c(N3CCNCC3)c1)OCCO2 | 2.51% [at 42.5 µM] (inactive) |
| C[N+](C)=CCl | 9.62% (inactive) |
| COC(=O)c1c(C(F)F)nc(C(F)(F)F)c(C2=NCCS2)c1CC(C)C | 0.186% (inactive) |
| OCCBr | 0.53% (inactive) |
| C[N+](=O)[O-] | -3.39% (inactive) |
| [O]=[Cd] | 2.61% (inactive) |
| CC1=NNC(=O)N(/N=C/c2cccnc2)C1 | 1.42% (inactive) |
| Cc1ncsc1CCCl | 9.35% [at 42.5 µM] (inactive) |
| CC(C)CC#N | 7.43% (inactive) |
| N#Cc1ccncc1 | 2.49% (inactive) |
| CC(C1CC1)C(O)(Cn1cncn1)c1ccc(Cl)cc1 (configuration not stated) | 1.86% (inactive) |
| OC(Cn1cncn1)(c1ccc(F)cc1)c1ccccc1F (configuration not stated) | 0.639% (inactive) |
| C#C[C@]1(O)C=C[C@H]2[C@@H]3CCC4=CC(=O)CC[C@@H]4[C@H]3CC[C@@]21CC | -4.46% [at 42.5 µM] (inactive) |
| CC(C(=O)c1ccccc1)N(C)C (configuration not stated) | 1.17% [at 42.5 µM] (inactive) |
| O=[N+]([O-])c1ccc(CBr)cc1 | 7.71% (inactive) |
| COC(C)(C)C | 2.5% (inactive) |

| Structure (SMILES) | viability change, negative = cytotoxic |
| --- | --- |
| NC(=O)c1cc([N+](=O)[O-])cc([N+](=O)[O-])c1 | 1.21% [at 42.5 µM] (inactive) |
| OC(c1ccccc1)(c1ccccc1)C1CCNCC1 | -3.59% [at 42.5 µM] (inactive) |
| CCNc1nc(NC(C)C)nc(OC)n1 | 1.63% (inactive) |
| O=C(Oc1ccc(Br)cc1)N1CCN2CCC1CC2 | -0.644% (inactive) |
| C=C(C)[C@@H]1CC=C(C=O)CC1 | 1.03% (inactive) |
| Clc1ccccc1N1CCNCC1 | -4.16% [at 42.5 µM] (inactive) |
| CCCCP(CCCC)CCCC | 12.4% (inactive) |
| CCSC(=O)N(CC)C1CCCCC1 | 7.34% (inactive) |
| CC1CCC(=O)O1 (configuration not stated) | 11.7% (inactive) |
| CC(C)CC(N(C)C)C1(c2ccc(Cl)cc2)CCC1 (configuration not stated) | -7.57% [at 42.5 µM] (inactive) |
| O=C1c2ccccc2C(=O)c2ccccc21 | 4.21% [at 19 µM] (inactive) |
| O=C1OC(c2ccc(O)c(S(=O)(=O)O)c2)(c2ccc(O)c(S(=O)(=O)O)c2)c2c(Br)c(Br)c(Br)c(Br)c21 | 9.27% [at 42.5 µM] (inactive) |
| O=[N+]([O-])c1ccc2c3c(cccc13)CC2 | -8.01% (inactive) |
| C[C@]1(O)CC[C@H]2[C@@H]3CCC4=CC(=O)CC[C@]4(C)[C@@]3(F)[C@@H](O)C[C@@]21C | 1.24% (inactive) |
| O=C(O)C(Br)CBr (configuration not stated) | 0.295% (inactive) |
| Cc1ncc(CNC(=O)N(CCCl)N=O)c(N)n1 | 11.9% [at 42.5 µM] (inactive) |
| CNC(=O)O/N=C(\C)SC | 5.97% (inactive) |
| O=C1CN=C(c2ccccc2)c2cc([N+](=O)[O-])ccc2N1 | -6.63% [at 42.5 µM] (inactive) |

test: qHTS assay to identify small molecule antagonists of the estrogen related receptor signaling pathway with the pleiotropic PPARgamma coactivator (PGC) from Tox21 10K library (AID 1224841; call rule not given here; further: actives are mostly falling curves and most rising ones were filed inactive; nearly all actives have a fitted effect of over 50% in size); conditions: PGC/ERR reporter cell line, ONE-Glo luciferase, 18 h; series mostly up to 92.4 µM; activity, negative = inhibition: at the top concentration
Summary of the method: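 Luminescence (One-Glo, 30 min at room temperature) after 18 h compound treatment at 37 C of PGC/ERR reporter cells plated at 2,000 cells/well and settled 6 h beforehand.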

| Structure (SMILES) | activity, negative = inhibition |
| --- | --- |
| CC(C)COP(=O)(OCC(C)C)OCC(C)C | -3.5% (inactive) |
| CCOC(=O)CP(=O)(OCC)OCC | 2.9% (inactive) |
| CCOC(=O)NC(=S)Nc1ccccc1NC(=S)NC(=O)OCC | 40.1% (inactive) |
| COC(=O)c1c(C(F)F)nc(C(F)(F)F)c(C2=NCCS2)c1CC(C)C | -0.49% (inactive) |
| C[N+](=O)[O-] | 1.21% (inactive) |
| CC1=NNC(=O)N(/N=C/c2cccnc2)C1 | 2.33% (inactive) |
| N#Cc1ccncc1 | 19.5% (inactive) |
| CCNc1nc(NC(C)C)nc(OC)n1 | 21.3% (inactive) |
| C=C(C)[C@@H]1CC=C(C=O)CC1 | 18.5% (inactive) |
| CC1CCC(=O)O1 (configuration not stated) | 1.35% (inactive) |
| CC(C)CC(N(C)C)C1(c2ccc(Cl)cc2)CCC1 (configuration not stated) | 0.746% [at 42.5 µM] (inactive) |
| O=C1c2ccccc2C(=O)c2ccccc21 | 16.6% [at 19 µM] (inactive) |
| O=C1CN=C(c2ccccc2)c2cc([N+](=O)[O-])ccc2N1 | 49.6% [at 42.5 µM] (inactive) |
